Assay outcomes deposited in PubChem by The Scripps Research Institute Molecular Screening Center.
Sampled rows, rich in hits. Any-hit rate of the full collection: about 2.3%.
CHO-K1 Ca antag: counter-screen for M1 antagonists: effect in parental CHO-K1 cells; 360,000 tested, 0.6% active; inhibition, % at 3 µM; ATP-induced calcium, Fluo-8 fluorescence;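 active means inhibition above a per-plate cutoff, the plate's mean sample inhibition plus 3 SD, cut at about 24% in these data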
M1 PAM: human CHRM1 positive allosteric modulation | P11229 | 360,000 tested, 0.088% active | AID 588819 | activation, % at 3 µM | CHO-K1 hM1, Fluo-8 calcium fluorescence, ACh EC20; 0% = ACh EC20, 100% = maximal ACh; in the data active means activation above about 19%, passing the limit was not always enough
Target sequence (P11229 whole entry, looked up): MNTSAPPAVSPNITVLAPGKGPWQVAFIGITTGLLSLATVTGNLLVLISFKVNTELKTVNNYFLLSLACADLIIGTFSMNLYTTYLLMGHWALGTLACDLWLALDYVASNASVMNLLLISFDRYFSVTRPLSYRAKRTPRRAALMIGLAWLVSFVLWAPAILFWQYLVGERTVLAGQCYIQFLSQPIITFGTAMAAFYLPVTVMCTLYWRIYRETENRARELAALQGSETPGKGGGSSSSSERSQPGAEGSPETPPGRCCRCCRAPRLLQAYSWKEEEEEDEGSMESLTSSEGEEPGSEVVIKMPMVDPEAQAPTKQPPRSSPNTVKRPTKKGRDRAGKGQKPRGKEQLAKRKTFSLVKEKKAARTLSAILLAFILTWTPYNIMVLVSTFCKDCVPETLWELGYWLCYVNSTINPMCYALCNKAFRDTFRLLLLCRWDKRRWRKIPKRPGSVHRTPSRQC
M1 PAM parental: nonselective activator or artifact in parental CHO-K1 calcium assay | ATP EC20, Fluo-8 calcium fluorescence; 0% at ATP EC20, 100% at ATP max | activation, % at 3 µM | 360,000 tested, 0.02% active | AID 602247;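 active means activation above the run cutoff, the mean activation of all test compounds plus 3 SD, cut at about 40% in these data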;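 further: peak over basal fluorescence ratio in a 140 s read after ATP addition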
CHO-K1 Ca ag: nonselective activator or artifact in parental CHO-K1 cells; activation, % at 3 µM; 360,000 tested, 0.48% active; AID 602248; Fluo-8 calcium fluorescence; scaled to maximal ATP response, vehicle zero; in the data active means activation above about 15%;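 further: untransfected CHO-K1 host cells lacking M1 receptor as counterscreen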
CHRM1 agonist: agonists of human M1 muscarinic receptor; P11229; CHO-K1 hM1, Fluo-8 calcium fluorescence, agonist mode; 0% DMSO, 100% acetylcholine EC100; activation, % at 3 µM; 360,000 tested, 0.33% active; AID 588814;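 active means activation above the run's mean compound activation plus 3 SD, cut at about 16% in these data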;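 further: peak over basal fluorescence ratio within a 140 s kinetic read after compound addition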
M1 antag: antagonists of human M1 muscarinic receptor; P11229; CHO-K1 hM1, Fluo-8 calcium fluorescence, ACh EC80 antagonist; inhibition, % at 3 µM; 360,000 tested, 1.3% active; AID 588852;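 active means percent inhibition above its own plate's cutoff, namely the mean of that plate's compound wells plus 3 SD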;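 further: peak over basal fluorescence ratio during 140 s after agonist addition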
Numbers stand for hits; i = inactive; nt = no result given.

SMILES	CHO-K1 Ca antag	M1 PAM	M1 PAM parental	CHO-K1 Ca ag	CHRM1 agonist	M1 antag
Cc1c(OCC(=O)N2CCC(C(=O)O)CC2)ccc2c3c(c(=O)oc12)CCCC3	i	i	i	i	i	i
COc1ccc(C(=O)OCCc2sc[n+](CC(=O)c3ccccc3)c2C)cc1	i	i	i	i	i	69
CC1=C(C(=O)OCCOc2ccccc2)C(c2ccsc2)NC(=O)N1C (centres undefined)	i	i	i	i	i	i
CS(=O)(=O)N1CCN(c2ccccc2[N+](=O)[O-])CC1	i	i	i	i	i	i
Cc1ccc(NC(=S)N2C3CCCC2CC(NC(=O)C2CC2)C3)cc1C (centres undefined)	i	i	i	i	i	i
CN(C(=O)c1ccc(NC(=O)Cc2cccc(NC(=O)C3CCN(C(=O)C4CCCC4)CC3)c2)cc1)C1CC1	i	i	i	i	i	i
OCCN1CCN(c2ncnc3c2ncn3[C@H]2CN(Cc3ccccc3)C[C@@H](CO)O2)CC1	i	i	i	i	i	i
C[C@H](NC(=O)c1nc[nH]c1C(=O)NCC(=O)OCc1ccccc1)C(=O)OCc1ccccc1	i	i	i	i	i	i
COc1ccc(Cn2c(C(F)(F)F)ccc(C(N)=O)c2=O)cc1	i	i	i	i	i	i
CC(C)CC(O)(c1ccccc1)C(CN1CCOCC1)c1ccccc1 (centres undefined)	i	i	i	i	i	i
N#CCCN1CCN(C(=S)c2ccc(-c3ccc(Cl)cc3)o2)CC1	26.6	i	i	i	i	i
O=S(=O)(Nc1ccc(Cc2ccncc2)cc1)c1ccc(Cl)c(Cl)c1	i	i	i	i	i	52
COC(=O)c1ccc(COC(=O)c2ccc(SC)cc2OC)cc1	i	i	i	20	i	i
COc1ccccc1-c1cccc([C@@H]2C[C@H]3[C@@H](CN2)CON3C)c1	i	i	i	i	i	i
CCCN(CCC)S(=O)(=O)c1cccc(-c2csc(C)n2)c1	i	i	i	22	i	i
O=C(Nc1ccc(Cl)c(Cl)c1)c1cccc(S(=O)(=O)NCc2cccnc2)c1	28	i	i	20	i	i
COc1cc(/C=C2\SC(=Nc3ccccc3)NC2=O)cc(Cl)c1O	32	i	i	38	79	50
Cc1ccc2oc(C(=O)NCc3ccccc3)cc(=O)c2c1	i	i	i	i	i	i
CN(C)c1ccc(/C=C/C(=O)c2ccc3c(c2)OCO3)cc1	i	i	i	46	53	41
CCSc1nc2sc3c(c2c(=O)n1-c1ccccc1)CCN(C)C3	i	i	i	i	i	i
Cc1cc(C)cc(NCc2cc3c(cc2[N+](=O)[O-])OCO3)c1	i	i	i	i	i	i
CCOC(=O)N1CCC(N2CCN(S(=O)(=O)c3ccc(C)cc3)CC2)CC1	i	i	i	i	23.5	i
Cc1ccccc1OCCC(=O)OCC(=O)c1c(N)n(CC(C)C)c(=O)n(C)c1=O	24	i	i	15	i	38
O=C1CC(c2ccsc2)Sc2ccccc2N1 (centres undefined)	i	i	i	20	i	i
CC1(c2ccc3ccccc3c2)NC(=O)N(CC(=O)N2CCCC(C(F)(F)F)C2)C1=O (centres undefined)	i	i	i	i	i	i
SMILES	CHO-K1 Ca antag	M1 PAM	M1 PAM parental	CHO-K1 Ca ag	CHRM1 agonist	M1 antag
O=C(N/N=C/c1cc(Cl)cc(Cl)c1O)c1ccncc1	i	i	i	15	i	i
OC[C@H]1O[C@H](OC[C@H]2OC(O)[C@H](O)[C@@H](O)[C@@H]2O)[C@H](O)[C@@H](O)[C@@H]1O (some centres undefined)	i	i	i	i	i	i
COc1ccccc1CCN1CCCC(CN(C)C(=O)c2ccoc2)C1 (centres undefined)	i	i	i	i	i	43.7
COc1ccc(CCNC(=O)c2cc3sc(Cl)cc3n2C)cc1OC	24.1	i	i	i	i	i
CC(=O)Nc1cc2c(cc1Cl)-c1ccccc1C2	26	i	i	i	i	i
COc1ccc(CCNS(=O)(=O)c2ccc3c(c2)oc(=O)n3C)cc1OC	i	i	i	i	i	i
Cc1cc(C)c(NC(=O)CN2C(=O)NC3(CCCCC3)C2=O)c(C)c1	i	i	i	i	i	i
Cc1ccc(-n2c(C)cc(/C=C3\NC(=O)NC3=O)c2C)c(C)c1	i	i	i	i	i	31.6
CCN(CC)CCNC(=O)c1ccc(NC(=O)c2cccc(S(=O)(=O)Nc3ccc(C)cc3)c2)cc1	i	i	i	i	i	97.7
CCCCS(=O)(=O)N1CCCC(C(=O)Oc2ccc(Cl)cc2)C1 (centres undefined)	i	i	i	i	i	i
CC(=O)c1c(N2CCCCC2)nc(=S)n(-c2ccccc2)c1C	i	i	i	i	i	i
ClCCn1cnc2c(SCc3ccccc3)ncnc21	i	i	i	i	i	i
Nc1ccc(CCCC(=O)NCc2cccnc2)cc1	i	i	i	i	i	i
CN(c1cc(Cl)c2c(c1)OCO2)c1cc2c(c3c1ccn3C)C1CCC2C1 (centres undefined)	26.6	i	i	i	i	i
Cc1ccc(COc2ccc(CNCCCN3CCCCCC3=O)cc2)cc1	i	i	i	i	i	46
CCN(CC(=O)Nc1ccc(NC(C)=O)cc1)C(=O)c1ccc(Sc2nncn2C)c([N+](=O)[O-])c1	i	i	i	i	i	i
CS(=O)(=O)NCCNc1ccc(Cl)cc1[N+](=O)[O-]	i	i	i	i	i	23.4
C[N+](C)=C1SCC(C)(/C=N/O)S1 (centres undefined)	i	i	i	i	i	i
CSc1ccccc1OCc1cc(C(=O)N2CCSCC2)no1	i	i	i	i	i	i
CCOc1ccc(NS(=O)(=O)c2ccc(NC(=S)NC(=O)CC(C)C)cc2)cc1	i	i	i	i	17.4	i
COCc1c(C(=O)OCC(=O)N(C)C2CCS(=O)(=O)C2)oc2ccccc12 (centres undefined)	i	i	i	i	i	35.7
Cc1ccc(C(=O)Nc2ccnc(-c3ccncc3)n2)cc1	i	i	i	i	i	i
CCNC(=O)C1(C)CCN(C(=O)c2ccc(-c3ccccc3)cc2)C1 (centres undefined)	i	i	i	i	i	i
Cc1nnsc1S(=O)c1ccccc1Cl (centres undefined)	i	i	i	i	i	i
